Consider ten compounds from PubChem BioAssay (EPA / NIEHS).

The source made the active and inactive calls. How the source made its calls: active means hit-call score of the fitted dose curve at least 0.9, where 1 is the maximum; inactive means score below 0.9.

The assay can be described thus: CCTE_Shafer_MEA_dev_firing_rate_mean: CCTE's Neural Network Formation Assay for Mean Firing Rate, Shafer Lab (AID 2284031). Here is the method: CCTE_Shafer_MEA_dev assay is conducted using Axion Biosystems 48 well microelectrode array (MEA) plates and Maestro recording system. Each well of the MEA plate contains a grid of 16 microelectrodes embedded in the culture surface. Electrically active cells, such as neurons, can be cultured over the electrodes, and electrical activity in these cells can be recorded extracellularly. The spontaneous firing of neurons is captured from each electrode on a microsecond timescale providing both temporally and spatially precise data. […] The CCTE_Shafer_MEA_dev assay uses primary cultures of rat cortical neurons. Recordings are made on days post-plating 5, 7, 9 and 12. As these cultures mature over time, neural networks develop functional activity and form cohesive networks in which electrical activity can be highly coordinated. CCTE_Shafer_MEA_dev_firing_rate_mean is 1 of 19 assay components of the CCTE_Shafer_MEA_dev assay. It measures the frequency of spikes (action potential firings) as the total number of spikes divided by the length of the recording in a microelectrode array (MEA) using Axion Biosystems Maestro 768 channel amplifier with the AxIS adaptive spike detector. The firing rate is averaged across the active electrodes to report a well-mean value. To collapse across multiple recordings made on days post-plating 5, 7, 9 and 12, the trapezoidal area-under-the-curve of the component is calculated.Data from the assay component CCTE_Shafer_MEA_dev_firing_rate_mean was analyzed into 1 assay endpoint. This assay endpoint, CCTE_Shafer_MEA_dev_firing_rate_mean, was analyzed in the negative analysis fitting direction relative to DMSO as the negative control and baseline of activity. Using a type of functional reporter, gain or loss-of-signal activity can be used to understand electrical activity.
On the day prior to culture, each well was coated thoroughly with 150 uL of 0.05% polyethyleneimine (PEI, Sigma Cat P3143) in 50 mM HEPES (Sigma Cat H7523) at a pH of 8. The plate was incubated at 37C for one hour. PEI was rinsed out with 500 uL of sterile water three times. Plates were stored at 4C until the day of culture. This culture was plated at a seeding density of 1.5 x 10^5 cells/well on a 48-well MEA plate, prepared as described above. Cells were administered via a 25 uL media/laminin ([…]; Sigma Cat L2020-1MG) drop directly onto the microelectrode array, as adding the cells with the laminin results in better attachment than pre-coating with laminin. After 2 hours, an additional 475 uL of cortical media was added and the cells returned to the incubator. Exposure starts at day 0 of plating and is continued over twelve days of network development until the experiment is terminated. Cells are fed with fresh medium on DIV 5 and 9, following the recordings on those days. The entire volume of media in the well is exchanged and any vehicle or compound treatment is renewed. Complete details are found in OP-NHEERL/ISTD/SBB/TJS/2015-03-r0 (available on request, email shafer.tim@epa.gov). Measurement of the electrical activity is non-invasive, and recordings can be made from the same plate over multiple different days of the culture. In cortical neurons, this allows for the measurement of extracellular action potentials over the period during which networks form in the MEA plate.
Regarding `Cn1c(=O)c2c(ncn2C)n(C)c1=O`, the call was inactive.
Turning to `CNCc1ccc(NC(=O)c2c[nH]c3c2C(=O)CCC3)cc1`, the compound was classed as inactive.
With `CC[C@H]1OC(=O)[C@H](C)[C@@H](O[C@H]2C[C@@](C)(OC)[C@@H](O)[C@H](C)O2)[C@H](C)[C@@H](O[C@@H]2O[C@H](C)C[C@H](N(C)C)[C@H]2O)[C@](C)(O)C[C@@H](C)C(=O)[C@H](C)[C@@H](O)[C@]1(C)O`, the compound was classed as inactive.
Consider `O=P(OC(CCl)CCl)(OC(CCl)CCl)OC(CCl)CCl`, for which the compound was classed as inactive.
In the case of `Nc1nc2ncc(CNc3ccc(C(=O)N[C@@H](CCC(=O)O)C(=O)O)cc3)nc2c(=O)[nH]1`, the call was inactive.
Consider `O=C1CCC(N2C(=O)c3ccccc3C2=O)C(=O)N1` (stereo not given), for which the compound was called inactive.
In the case of `CCC(C)(C)C(=O)O[C@H]1C[C@@H](C)C=C2C=C[C@H](C)[C@H](CC[C@@H]3C[C@@H](O)CC(=O)O3)[C@H]21`, the call was inactive.
For `CC[C@H](C)C(=O)O[C@H]1C[C@@H](C)C=C2C=C[C@H](C)[C@H](CC[C@@H]3C[C@@H](O)CC(=O)O3)[C@H]21`, the call was inactive.
For `NC(=O)NO`, the result was inactive.
The value for `COc1ccc(-n2nc(C(F)F)cc2-c2ccc(S(C)=O)cc2)cc1` (stereo not given) was “inactive”.
